The source of these data is the OligoGym collection.
Further: reference of the scale not given here.

One test addresses IL16. The test can be described thus: pooled miR-30 sensor sort-seq; sequence = guide strand. The conditions noted are these: shRNA.
Take TTTCTAGATCTGCTCCTCCTGC: the sensor-assay potency score (higher = more potent) is -0.608.

Sequence TAGATCAGGAACACTGCTGGGC returned a sensor-assay potency score (higher = more potent) of 0.521.

ATCTTCTCCAGTGTCACCGTGC had a sensor-assay potency score (higher = more potent) of -0.369.

A further test deals with IL18RAP. Described as above. The conditions noted are these: shRNA.
TCATCTTGACACAACAGGCTAC gave a sensor-assay potency score (higher = more potent) of 0.09.

With TTTGAATTTCCTATCAGCCTGA, the sensor-assay potency score (higher = more potent) came to 0.608.

Consider TTTCAGTGTTTGATCATCCAAG, for which the sensor-assay potency score (higher = more potent) is -0.42.

As to TTAACTTCTAAAATCATCTTGA, the sensor-assay potency score (higher = more potent) worked out at 1.

TTCTGTTCTACTGAGTCCTTTC returned a sensor-assay potency score (higher = more potent) of -0.716.

Sequence TATTTTCTGATTCTGCTCGGAC had a sensor-assay potency score (higher = more potent) of -0.239.

As to ATAAACTTCATCCACTACGATT, the sensor-assay potency score (higher = more potent) is -1.45.

As for TTGTAGTTCAAAGATACTGGGT, the sensor-assay potency score (higher = more potent) is -0.0545.

As to TTTCTGTTCTACTGAGTCCTTT, the sensor-assay potency score (higher = more potent) was -0.456.

TCTCACTTGAACAACAGCTCTG gave a sensor-assay potency score (higher = more potent) of 0.299.

TTGGACATCAGATAGGTCGTTA: the sensor-assay potency score (higher = more potent) worked out at 0.111.

TTGTTTTCTAAAACATCAGGAA: the sensor-assay potency score (higher = more potent) is -0.521.
